Data on 4 substances can be found in PMC11208138.

Holding throughout (experiment): cross-link between two proteins; cross-linking mass spectrometry
Assay [1] concerns the target PHD finger-like domain-containing protein 5A (UniProt Q7RTV0).
The target of assay [2] is Small nuclear ribonucleoprotein Sm D2 (UniProt P62316).
Assay [3] deals with Splicing factor 3B subunit 5 (UniProt Q9BWJ5).
The target of another assay is THO complex subunit 4 (UniProt Q86V81).

PHD finger-like domain-containing protein 5A, Q7RTV0, sequence (Q7RTV0 whole entry, the tested form may be a part): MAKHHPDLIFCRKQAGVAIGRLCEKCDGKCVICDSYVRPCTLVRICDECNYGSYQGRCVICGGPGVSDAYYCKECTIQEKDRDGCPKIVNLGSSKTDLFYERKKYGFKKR
PHD finger-like domain-containing protein 5A, sequence (Q7RTV0 whole entry, the tested form may be a part): as above
Small nuclear ribonucleoprotein F, P62306, sequence (P62306 whole entry): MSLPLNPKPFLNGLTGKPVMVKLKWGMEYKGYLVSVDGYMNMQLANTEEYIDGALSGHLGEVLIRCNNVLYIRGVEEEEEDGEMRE
Splicing factor 3B subunit 5, sequence (Q9BWJ5 whole entry): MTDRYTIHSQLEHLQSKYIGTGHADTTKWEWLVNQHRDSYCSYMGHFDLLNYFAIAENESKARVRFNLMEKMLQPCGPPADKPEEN
Small nuclear ribonucleoprotein Sm D2, sequence (P62316 whole entry): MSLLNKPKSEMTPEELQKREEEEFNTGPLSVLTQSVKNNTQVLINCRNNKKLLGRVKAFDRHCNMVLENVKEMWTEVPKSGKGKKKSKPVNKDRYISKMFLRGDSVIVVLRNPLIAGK
Splicing factor 3B subunit 1, O75533, sequence (O75533 whole entry): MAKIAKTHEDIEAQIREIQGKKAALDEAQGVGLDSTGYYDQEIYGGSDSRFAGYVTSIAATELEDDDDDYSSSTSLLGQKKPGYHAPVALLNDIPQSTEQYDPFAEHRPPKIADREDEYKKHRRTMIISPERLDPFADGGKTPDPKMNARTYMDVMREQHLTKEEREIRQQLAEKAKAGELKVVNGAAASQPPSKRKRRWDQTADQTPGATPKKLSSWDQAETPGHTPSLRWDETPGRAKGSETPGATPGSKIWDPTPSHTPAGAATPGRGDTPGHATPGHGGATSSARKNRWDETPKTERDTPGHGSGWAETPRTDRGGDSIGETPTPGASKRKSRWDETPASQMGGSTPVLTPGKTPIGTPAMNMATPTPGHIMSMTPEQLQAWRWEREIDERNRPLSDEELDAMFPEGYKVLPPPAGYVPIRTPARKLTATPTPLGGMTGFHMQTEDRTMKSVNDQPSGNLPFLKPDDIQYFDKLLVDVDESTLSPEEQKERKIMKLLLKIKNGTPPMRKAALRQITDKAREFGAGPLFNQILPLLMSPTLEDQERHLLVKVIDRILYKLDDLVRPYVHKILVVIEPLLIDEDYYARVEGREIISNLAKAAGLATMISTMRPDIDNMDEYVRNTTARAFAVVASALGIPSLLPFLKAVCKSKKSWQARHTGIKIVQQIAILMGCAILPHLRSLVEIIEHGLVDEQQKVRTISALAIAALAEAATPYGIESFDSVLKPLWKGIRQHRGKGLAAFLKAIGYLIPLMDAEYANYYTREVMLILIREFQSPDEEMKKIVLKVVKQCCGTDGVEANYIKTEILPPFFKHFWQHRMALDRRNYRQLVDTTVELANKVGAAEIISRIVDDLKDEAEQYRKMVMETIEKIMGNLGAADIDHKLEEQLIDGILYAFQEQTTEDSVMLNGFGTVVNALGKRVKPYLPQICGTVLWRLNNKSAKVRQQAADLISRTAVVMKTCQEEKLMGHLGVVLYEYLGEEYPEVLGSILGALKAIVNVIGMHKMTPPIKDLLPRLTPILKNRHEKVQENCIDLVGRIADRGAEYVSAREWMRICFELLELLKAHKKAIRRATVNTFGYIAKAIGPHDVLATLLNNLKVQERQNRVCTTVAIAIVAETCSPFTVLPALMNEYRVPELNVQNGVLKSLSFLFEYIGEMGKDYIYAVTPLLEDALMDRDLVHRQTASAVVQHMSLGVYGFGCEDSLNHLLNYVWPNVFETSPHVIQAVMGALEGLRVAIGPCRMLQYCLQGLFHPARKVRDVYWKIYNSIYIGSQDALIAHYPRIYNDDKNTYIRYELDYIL

Splicing factor 3B subunit 1, O75533: the “listed as a hit” value in assay [1] is given as “yes”.

For “Small nuclear ribonucleoprotein F, P62306”, the “listed as a hit” value in assay [2] is “yes”.

Take “PHD finger-like domain-containing protein 5A, Q7RTV0”: in assay [3], the “listed as a hit” value is “yes”.

For Enhancer of rudimentary homolog, P84090, the “listed as a hit” value with THO complex subunit 4 was “yes”.
